PERK inhibitor = blocks human PERK kinase. Q9NZJ5. CHO PERK-DD fusion, SEAP luminescence translation reporter. inhibition, % at 5.6 µM. actives 0.17% (n = 220,000). AID 1416;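 active = inhibition above the mean inhibition of all tested compounds plus 3 SD, set separately per screening campaign, cut at about 2.9% in these data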;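 also: PERK kinase domain activated by AP20187 dimerizer at 100 nM; 0% = DMSO with dimerizer and 100% = rapamycin at 8.4 µM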
PABP1 MLLE inh = inhibitors of microRNA-mediated deadenylation, human PABP1 MLLE binding; P11940; GST-MLLE / FITC-PAM2 fluorescence polarization; inhibition, % at 20 µM; actives 0.36% (n = 360,000); AID 588489; in the data active = inhibition above about 35%, passing the limit was not always enough;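 also: plate controls were DMSO wells with GST-MLLE for no effect and wells lacking GST-MLLE protein for full effect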
eIF4E-4G inh = eIF4E/eIF4G interaction inhibition in translation initiation | P63073+Q04637 | TR-FRET eIF4E-eIF4GI(517-606) binding, 2 h | inhibition, % at 21.7 µM | actives 0.37% (n = 220,000);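 active = inhibition above about 30%, limit read from the data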;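 also: 0% = full FRET control wells and 100% = background wells lacking eIF4GI fragment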
PfM18AAP inh = blocks P. falciparum M18 aspartyl aminopeptidase; recombinant PfM18AAP, H-Glu-NHMec fluorogenic cleavage; actives 1.2% (n = 290,000); inhibition, % at 7.35 µM;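 active = inhibition above the campaign mean inhibition over all tested compounds plus 3 SD, cut at about 28% in these data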;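 also: 0% = plate median of test compound wells and 100% = 2 mM ZnCl2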
PABP polyA inh = blocks human PABP binding to poly(A) RNA; P11940; fluorescence polarization; inhibition, % at 35 µM; actives 1% (n = 290,000); AID 2014;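 also: calls also rest on retests at 20 µM and on dose response follow-up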
eIF4H FP inh = inhibitors of RNA binding by human eIF4H; Q15056; eIF4H fluorescence polarization binding assay; inhibition, % at 35 µM; actives 0.94% (n = 290,000); AID 2012;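 also: calls also rest on retests at 20 µM and on dose response follow-up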
An asterisk follows results filed as active; ? = inconclusive; . = no result given; + = active, no number. An excerpt weighted towards active compounds, which were near 2.4% of everything screened. Unless noted, no rule for the calls is given here.

SMILES	PERK inhibitor	PABP1 MLLE inh	eIF4E-4G inh	PfM18AAP inh	PABP polyA inh	eIF4H FP inh
O=C(C=C1SCCS1)/C=C/c1ccco1	1	8	4	11	60*	90*
CCc1noc(C)c1C(=O)N(CC)c1nc2c(C)cccc2s1	.	-5	.	.	.	.
Cc1cc(=O)n2[nH]c(-c3ccc(F)cc3)cc2n1	1	-3	-4	8	0	2
COc1ccc(C(N)CCc2ccc(C)o2)cc1 (centres undefined)	-1	-34	-3	3	38*	87
CCNC(=S)N/N=C(\C)c1cc2ccccc2o1	0	13	3	-1	-10	7
O=C1ON=C(c2ccc([N+](=O)[O-])cc2)/C1=C/c1ccccc1O	.	36	.	29*	1	5
COc1ccc2oc3ccc(OC)cc3c(=O)c2c1	2	3	-1	7	3	-6
S=C(Nc1ccccc1)N1CCOCC1	1	-12	-5	2	-2	-6
C=CCn1c(COc2ccc(CC)cc2)nnc1SC/C(O)=C(\C#N)c1nc2ccccc2[nH]1	0	-91	4	2	54*	66*
Cc1ccc(-c2[nH]nc3c2C(C)C(C#N)=C(N)O3)cc1 (centres undefined)	0	3	-2	6	63	9.9*
CCC(C)(C)n1nnnc1C(c1ccc2ncccc2c1)N1CCN(c2ccc(O)cc2)CC1 (centres undefined)	-2	-1	1	31*	11	0
Cc1[nH][nH]c(=O)c1C(c1ccc(O)c([N+](=O)[O-])c1)c1c(C)[nH][nH]c1=O	0	-18	-3	31*	1	8
CCn1c(SCC(=O)N/N=C/C=C\c2ccco2)nc2ccccc21	1	-16	9	12	.	.
Cc1cc(C)c(NC(=O)NC(=O)C(Cl)(Cl)Cl)c(C)c1	3.5*	-12	4	-4	13	2
COc1cc(/C=N/NS(=O)(=O)c2ccc(C)cc2)ccc1OCc1ccc(C(=O)O)cc1	2.9*	-48	0	17	11	0
NC(=O)C1CCN(C(=O)c2cc(-c3ccc(Cl)s3)nc3ccccc23)CC1	.	-6	.	.	.	.
CCC(C(=O)NC(C)CCc1ccccc1)n1nc(C)n2c(cc3occc32)c1=O (centres undefined)	0	4	2	-1	12	12
Cc1oc2ccc(O)cc2c1C(=O)c1ccc([N+](=O)[O-])cc1	1	-4	3	2	66*	+
O=C(O)c1ccc(N2C(=O)c3cccc4c(C(=O)O)ccc(c34)C2=O)cc1	0	-17	9	-15	+	96*
CCOC(=O)c1ccc[n+](CC(=O)c2ccccc2)c1	0	0	2	-8	14*	59*
COc1ccc(NC(=O)c2ccc3c(c2)NC(=O)CS3)cc1	.	-93	.	.	.	.
CC(Oc1ccc(Cl)cc1Cl)C(=O)NNC(=O)C(=O)N1CCCC1 (centres undefined)	.	-8	.	-9	4	-6
CCOC(=O)c1cc(CC)sc1NC(=O)C(c1ccccc1)c1ccccc1	1	-19	-2	2	3	-9
CCCCc1nn2c(N)c(/C=C3\C=Nc4ccccc43)c(=O)nc2s1	0	-6	3	1	23	11
O=C(CNc1cccc(F)c1)N1CCc2ccccc2C1	.	4	.	1	1	2
SMILES	PERK inhibitor	PABP1 MLLE inh	eIF4E-4G inh	PfM18AAP inh	PABP polyA inh	eIF4H FP inh
Cc1ccc2cc(C#N)c(N3CCCC3)nc2c1C	1	-12	.	5	1	6
COC(C/C=C/C(=O)[C@H](C)OCc1ccccc1)OC	.	3	.	.	.	.
Cc1noc(NS(=O)(=O)c2ccc(NC(=O)CSc3nc4ccccc4s3)cc2)c1C	1	32	0	-11	26	-6
Cc1cccc(Nc2nc(-c3c(C)nc4ccccn34)cs2)c1	0	-14	1	5	10	5
O=C(NCc1ccco1)c1ccc([N+](=O)[O-])o1	1	8	16	3	+	89*
C#CCN(C[C@@H](CC(C)C)NC(=O)OC(C)(C)C)S(=O)(=O)c1ccc(Br)cc1F	.	-7	.	.	.	.
O=C(N/N=C/c1ccoc1)c1cc(O)cc(O)c1	.	-7	.	17	74*	96*
CCC1S/C(=C(\C#N)C(=O)NCc2ccco2)N(c2ccc(Br)cc2)C1=O (centres undefined)	-1	3	4	7	91*	73*
COc1ccc(NC(=O)CN2C(=O)NC(C)(C3CC3)C2=O)cc1S(=O)(=O)N1CCOCC1 (centres undefined)	.	-8	.	.	.	.
N#C/C(=C/c1ccc(N2CCCCC2)o1)C(=O)Nc1ccc(Cl)cc1	-1	-112	-2	6	118	127*
Cc1ccccc1N1CCN(C2=NC(=O)/C(=C/c3cn[nH]c3-c3ccccc3)S2)CC1	1	-3	-4	-5	52*	?
Cc1ccc(NS(=O)(=O)c2cc3c4c(cccc4c2)C(=O)NC3=O)cc1C	-1	0	-1	8	39*	57
CCOC(=O)CCC(=O)NCc1ccc2c(c1)cc(C)n2C	0	21	12	8	104*	103
Cc1c(C(=O)O)cccc1-n1c(C)cc(C=O)c1C	0	-6	0	2	-8	72*
COC(=O)CCC(=O)Nc1sc(Cc2ccccc2)c(C)c1C(N)=O	0	28	9	12	8	-3
Cc1ccc(CNC(=O)Nc2ccc(F)cc2)n1C	.	5	.	31*	7	6
COc1cccc(F)c1C(=O)NC(=O)Nc1ccc2nc(C)oc2c1	1	82	0	18	70*	82
CCOC(=O)N1CCN(Cc2nc3c(c(=O)n(C)c(=O)n3C)n2CCC(C)C)CC1	0	16	4	-4	3	-6
Cn1nc(C(C)(C)C)cc1C(=O)Sc1cccc(Br)c1	0	44*	0	-6	-1	-2
O=C(CSc1nnc(COc2ccccc2)n1Cc1ccco1)NCc1ccco1	0	-86	6	-22	39*	50*
COc1ccc(-n2c(CNC(=O)COc3ccc(Cl)cc3)n[nH]c2=S)cc1	0	8	-3	26	-4	0
O=C1CN(c2ccc(Cl)cc2)C(=O)CN1NC(=S)Nc1ccc(Cl)cc1	1	-27	-1	6	-7	12
O=C(CSc1nnc(-c2ccco2)c(-c2ccco2)n1)Nc1ccccc1	1	16	19	32*	91*	96*
COc1ccc(NS(=O)(=O)c2ccc(Cl)s2)cn1	1	58*	-6	-6	?	?
Cc1nnc(SCC(=O)N2CCc3ccccc32)s1	0	3	-2	-2	1	-7
CCN(CC)S(=O)(=O)c1ccc(OCC2CCCCO2)c([N+](=O)[O-])c1 (centres undefined)	.	-4	.	2	0	-7
Cc1ccc(OCC(=O)N2CCN(C(=O)c3ccco3)CC2)cc1	0	-4	1	-2	-9	-2
